Experimental data reported in PubChem BioAssay (NCATS).
Records with an inconclusive call do not appear. Entries that show only a call come without a potency. Values without a mark were called inactive. Active and inactive are the calls of the source. The call rests on the fitted dose curve; in most records, active means well fitted curve in the direction sought with a large enough effect; inconclusive means small, poorly fitted or top-dose-only effect, or another doubt; inactive means no such curve, though single readings can be large; an effect the other way counts as inactive or inconclusive.

Legend:
[1] = molecular target: Rap guanine nucleotide exchange factor 3 (Homo sapiens) (UniProt O95398); assay: Confirmatory qHTS for antagonist of cAMP-regulated guanine nucleotide exchange factor 3 (EPAC1) (AID 1645880); details: EPAC1 Rap1B-BODIPY-GDP exchange, fluorescence; activity, negative = inhibition: at 115 µM (top of the series); further: nearly all actives have a fitted effect of over 55% in size; further: potency means the concentration at half of the fitted maximal effect
Outline: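 Nucleotide exchange uses 100 nM EPAC1, 250 nM RAP1B-BODIPY-GDP and 50 uM GDP, with compounds in a concentration-titration series. After 5 min at room temperature, fluorescence (480 nm ex/540 nm em) is read every 5 min for 30 min. Data are normalized to control ATA and DMSO.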

[2] = molecular target: Rap guanine nucleotide exchange factor 3 (Homo sapiens) (UniProt O95398); assay: Confirmatory qHTS for agonist of cAMP-regulated guanine nucleotide exchange factor 3 (EPAC1) (AID 1645881); further: nearly all actives have a fitted effect of over 75% in size; further: potency means the concentration at half of the fitted maximal effect;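 on activation: EPAC1 catalysed release of BODIPY-GDP from Rap1B seen as fluorescence loss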
[3] = molecular target: Rap guanine nucleotide exchange factor 4 (Homo sapiens) (UniProt Q8WZA2); assay: Confirmatory qHTS for agonist of cAMP-regulated guanine nucleotide exchange factor 4 (EPAC2) (AID 1645884);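 further: nucleotide exchange releases bodipy-GDP from Rap1 and this lowers its fluorescence; nearly all actives have a fitted effect of over 65% in size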; further: potency means the concentration at half of the fitted maximal effect
[4] = molecular target: Rap guanine nucleotide exchange factor 4 (Homo sapiens) (UniProt Q8WZA2); assay: Confirmatory qHTS for antagonist of cAMP-regulated guanine nucleotide exchange factor 4 (EPAC2) (AID 1645885); further: nearly all actives have a fitted effect of over 25% in size; further: potency means the concentration at half of the fitted maximal effect
[5] = molecular target: Rap guanine nucleotide exchange factor 3 (Homo sapiens) (UniProt O95398); assay: Counterscreen qHTS for antagonist of cAMP-regulated guanine nucleotide exchange factor 3 (EPAC1) (AID 1645888);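 further: fluorescence loss as bound BODIPY-GDP is released from Rap1B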
Outline: (§1)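 Rap1B-BODIPY-GDP 250 nM + GDP 50 uM; cpds 7-pt, final 9.74 nM–152 uM (activator mode) or from 7.32 nM upwards (inhibitor mode); RT; FI 480/540 nm at 5 and 30 min, then ± cAMP, reread.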

[6] = molecular target: Rap guanine nucleotide exchange factor 3 (Homo sapiens) (UniProt O95398); assay: Counterscreen qHTS for agonist of cAMP-regulated guanine nucleotide exchange factor 3 (EPAC1) (AID 1645889); further: nearly all actives have a fitted effect of over 40% in size; further: potency means the concentration at half of the fitted maximal effect
Outline: as §1

Rap guanine nucleotide exchange factor 4 (Homo sapiens), sequence (Q8WZA2 whole entry, looked up): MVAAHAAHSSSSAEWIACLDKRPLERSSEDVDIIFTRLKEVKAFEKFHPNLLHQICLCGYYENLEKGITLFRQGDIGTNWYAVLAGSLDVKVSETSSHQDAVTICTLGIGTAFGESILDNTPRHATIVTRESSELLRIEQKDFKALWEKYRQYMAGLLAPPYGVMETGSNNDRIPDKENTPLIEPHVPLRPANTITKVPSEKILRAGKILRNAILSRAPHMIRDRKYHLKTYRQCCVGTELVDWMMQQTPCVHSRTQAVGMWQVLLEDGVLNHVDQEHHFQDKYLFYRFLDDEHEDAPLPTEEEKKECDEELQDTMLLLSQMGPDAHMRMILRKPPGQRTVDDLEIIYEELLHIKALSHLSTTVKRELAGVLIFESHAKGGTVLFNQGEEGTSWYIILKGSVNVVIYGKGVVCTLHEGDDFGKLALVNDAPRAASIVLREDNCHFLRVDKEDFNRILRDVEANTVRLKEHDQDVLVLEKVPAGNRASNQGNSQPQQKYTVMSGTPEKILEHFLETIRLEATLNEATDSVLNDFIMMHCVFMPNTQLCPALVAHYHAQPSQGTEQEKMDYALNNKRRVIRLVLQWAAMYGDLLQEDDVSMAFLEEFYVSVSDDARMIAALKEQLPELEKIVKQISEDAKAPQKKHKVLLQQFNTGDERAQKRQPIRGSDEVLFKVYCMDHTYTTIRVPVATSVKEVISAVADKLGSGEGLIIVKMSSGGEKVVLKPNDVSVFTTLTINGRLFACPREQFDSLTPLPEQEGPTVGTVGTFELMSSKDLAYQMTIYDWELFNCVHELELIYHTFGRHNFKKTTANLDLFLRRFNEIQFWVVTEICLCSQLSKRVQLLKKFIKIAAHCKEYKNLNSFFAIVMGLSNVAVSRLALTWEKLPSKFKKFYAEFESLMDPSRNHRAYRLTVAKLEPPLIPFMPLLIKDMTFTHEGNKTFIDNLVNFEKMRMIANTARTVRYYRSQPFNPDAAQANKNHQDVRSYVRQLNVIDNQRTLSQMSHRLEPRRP
Rap guanine nucleotide exchange factor 3 (Homo sapiens), sequence (O95398 whole entry, looked up): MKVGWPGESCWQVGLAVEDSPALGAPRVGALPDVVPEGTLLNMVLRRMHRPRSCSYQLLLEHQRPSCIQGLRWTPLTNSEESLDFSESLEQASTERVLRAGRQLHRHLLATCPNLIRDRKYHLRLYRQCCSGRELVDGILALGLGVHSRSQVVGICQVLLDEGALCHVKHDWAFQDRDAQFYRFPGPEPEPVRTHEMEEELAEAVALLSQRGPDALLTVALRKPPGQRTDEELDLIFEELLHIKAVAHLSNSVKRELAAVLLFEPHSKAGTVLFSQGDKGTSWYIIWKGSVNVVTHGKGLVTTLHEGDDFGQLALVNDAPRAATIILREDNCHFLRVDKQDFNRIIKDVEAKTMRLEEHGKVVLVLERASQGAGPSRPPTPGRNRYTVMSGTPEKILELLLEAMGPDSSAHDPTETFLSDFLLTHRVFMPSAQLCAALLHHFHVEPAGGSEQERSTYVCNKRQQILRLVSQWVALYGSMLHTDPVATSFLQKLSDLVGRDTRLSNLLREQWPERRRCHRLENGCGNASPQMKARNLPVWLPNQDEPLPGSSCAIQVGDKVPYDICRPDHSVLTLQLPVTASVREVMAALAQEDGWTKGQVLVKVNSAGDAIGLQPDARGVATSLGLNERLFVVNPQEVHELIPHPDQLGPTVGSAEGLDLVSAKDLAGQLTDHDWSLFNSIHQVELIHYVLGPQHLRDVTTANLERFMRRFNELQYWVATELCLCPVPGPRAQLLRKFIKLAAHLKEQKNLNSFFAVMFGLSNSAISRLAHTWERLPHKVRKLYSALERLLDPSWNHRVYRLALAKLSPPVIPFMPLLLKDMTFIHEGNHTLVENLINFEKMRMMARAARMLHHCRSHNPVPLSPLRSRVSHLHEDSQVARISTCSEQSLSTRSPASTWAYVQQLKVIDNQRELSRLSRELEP

Structure (SMILES)	Potency [1]	Potency [2]	activation [3]	Potency [4]	activity change, negative = inhibition [5]	activation [6]	Potency [3]	Potency [5]	Potency [6]
CCCCn1c(N)c(N(CCOC)C(=O)c2cccc(S(=O)(=O)N(C)c3ccc(C)cc3)c2)c(=O)[nH]c1=O	inactive	inactive	-4.77% [at 17.1 µM, percent relative to cAMP agonist control]	inactive	3.57% [at 30.8 µM]	14.6% [at 30.8 µM]			
Cc1cccc(NC(=O)C2CCCN(S(=O)(=O)c3ccc4c(c3)oc(=O)n4C)C2)c1 (centres undefined)	inactive	inactive	3.99% [at 17.1 µM, percent relative to cAMP agonist control]	inactive	-11.5% [at 30.8 µM]	7.38% [at 30.8 µM]			
COc1ccc(Cl)cc1NC(=O)CN1CCc2ccccc21	inactive	inactive	2.78% [at 17.1 µM, percent relative to cAMP agonist control]	inactive	-6.37% [at 30.8 µM]	14.8% [at 30.8 µM]			
Cn1c(C(O)c2ccc(Br)cc2)nc(Cl)c1Cl (centres undefined)	inactive	inactive	-7.53% [at 17.1 µM, percent relative to cAMP agonist control]	inactive	-0.272% [at 30.8 µM]	8.17% [at 30.8 µM]			
O=C(CSc1nccn1C1CCCC1)Nc1cc(C(F)(F)F)ccc1Cl	inactive	inactive		inactive			inactive	inactive	inactive
CCN(CC)c1ccc2cc(-c3nc(-c4cccs4)no3)c(=O)oc2c1	inactive	100 µM (active)		3.38 µM (active)			35.5 µM (active)	inactive	79.4 µM (active)
O=C(CN(Cc1ccco1)C(=O)c1ccc(Cl)cc1)Nc1c(Cl)cc(Cl)cc1Cl	inactive	inactive		inactive			inactive	inactive	inactive
O=C(O)c1ccc(N/N=C/c2cccc(C(F)(F)F)c2)cc1	inactive	inactive		inactive			inactive	inactive	inactive
CCc1ccc(C(=O)c2cn(CC(=O)Nc3cccc(OC)c3)c3ccc(OC)cc3c2=O)cc1	53.6 µM (active)	inactive		inactive			inactive	inactive	inactive
Cc1cc(-c2nn(-c3ccccc3F)cc2CN2CCCC(O)C2)c(C)s1 (centres undefined)	inactive	inactive	2.57% [at 17.1 µM, percent relative to cAMP agonist control]	inactive	-17.9% [at 30.8 µM]	23.9% [at 30.8 µM]			
O=C(C1=C(O)C(=O)N(c2nc3ccc(Cl)cc3s2)C1c1ccco1)c1ccco1 (centres undefined)	16.9 µM (active)	inactive		inactive			inactive	inactive	inactive
Cc1[nH]n(-c2ccccc2)c(=O)c1C(c1ccc(C(=O)O)cc1)c1c(C)[nH]n(-c2ccccc2)c1=O	inactive	inactive		inactive			inactive	inactive	1.78 µM (active)
O=C(C1CCN(S(=O)(=O)N2CCOCC2)CC1)N1CCN(c2ccccc2)CC1	inactive	inactive		inactive			inactive	inactive	inactive
c1cncc(-c2nc(NCCCN3CCOCC3)c3c4c(sc3n2)CCC4)c1	inactive	inactive		inactive			inactive	inactive	inactive
COC(=O)c1cc2occc2n1Cc1cccc(C)c1	inactive	inactive		inactive			inactive	inactive	inactive
Cc1cccc(S(=O)(=O)NC(=O)C2(C)CCN2C(=O)Cc2cc(F)ccc2F)c1 (centres undefined)	inactive	inactive	11.8% [at 17.1 µM, percent relative to cAMP agonist control]	inactive	9.86% [at 30.8 µM]	-2.2% [at 30.8 µM]			
O=C(CC(=O)NC1CCCCC1)N/N=C/c1ccc(Cl)cc1	inactive	inactive		inactive			inactive	inactive	inactive

Structure (SMILES)	Potency [1]	Potency [2]	activation [3]	Potency [4]	activity change, negative = inhibition [5]	activation [6]	Potency [3]	Potency [5]	Potency [6]
CC(=O)Nc1cc(C(=O)NCc2ccco2)ccc1Sc1ccc(C)cc1	inactive	inactive	3.77% [at 17.1 µM, percent relative to cAMP agonist control]	inactive	-18.4% [at 30.8 µM]	6.12% [at 30.8 µM]			
CCOC(=O)C1=C(CC)OC(N)=C(C#N)C1c1ccc(OC)c(OC)c1OC (centres undefined)	inactive	inactive	-0.762% [at 17.1 µM, percent relative to cAMP agonist control]	inactive	-16.4% [at 30.8 µM]	8.26% [at 30.8 µM]			
Cc1cccc(C)c1Nc1nn2c(=O)c3cc4c(cc3nc2s1)OCO4	inactive	inactive		inactive			inactive	inactive	inactive
Cc1csc2nc(CNS(=O)(=O)c3ccc4c(c3)CCCC4)cn12	inactive	inactive	-3.4% [at 17.1 µM, percent relative to cAMP agonist control]	inactive	-30.8% [at 30.8 µM]	-8.72% [at 30.8 µM]			
COC(=O)c1ccccc1NC(=O)c1nn(-c2ccc(OC)cc2)c(=O)c2c1c1ccccc1n2C	inactive	inactive		inactive			inactive	inactive	inactive
COc1ccc(/C=N/Nc2ncnc3sc(C)c(C)c23)cc1	inactive	inactive		inactive			inactive	inactive	inactive
CCOC(=O)c1c(-c2ccc(OC)cc2)csc1/N=C/C1=C(O)CCCC1=O	inactive	inactive	4.43% [at 17.1 µM, percent relative to cAMP agonist control]	inactive	-7.43% [at 30.8 µM]	11.3% [at 30.8 µM]			
COc1cccc2c1Oc1ncccc1N(C(=O)CCC(=O)NCc1cccc(C)c1)C2	inactive	inactive		inactive			inactive	inactive	inactive
Cc1ccccc1NC1c2ccccc2C(=O)N1Cc1ccco1 (centres undefined)	inactive	inactive	2.58% [at 17.1 µM, percent relative to cAMP agonist control]	inactive	-11.4% [at 30.8 µM]	17.8% [at 30.8 µM]			
CCN(CC)c1nc2ccccc2n(Cc2cccc(OC)c2)c1=O	inactive	inactive		inactive			inactive	inactive	inactive
COc1ccc(C)cc1Cn1nnc2ccccc21	inactive	inactive		inactive			inactive	inactive	inactive
CCOc1cnc(-c2c(-c3c(Cl)cccc3Cl)noc2C)o1	inactive	inactive	1.16% [at 17.1 µM, percent relative to cAMP agonist control]	inactive	-6.2% [at 30.8 µM]	12% [at 30.8 µM]			
O=C(COc1ccccc1[N+](=O)[O-])Nc1cccc(C(=O)Nc2ccccc2C(=O)O)c1	23.9 µM (active)	inactive		inactive			inactive	inactive	inactive
Cc1cccc(C(=O)Nc2cc(S(=O)(=O)N3CCOCC3)ccc2N2CCCC2)c1	inactive	inactive		inactive			inactive	inactive	inactive
Cc1ccc(S(=O)(=O)Nc2cc(C(=O)NCCN3CCCC3)ccc2N2CCCCC2)cc1	inactive	inactive		inactive			inactive	inactive	inactive
O=C(NN1C(=O)/C(=C\c2ccc(O)c([N+](=O)[O-])c2)SC1=S)c1ccccc1Cl	50.1 µM (active)	inactive	-1.95% [at 17.1 µM, percent relative to cAMP agonist control]	inactive	-8.56% [at 30.8 µM]	0.476% [at 30.8 µM]			
C/C(=N\NS(=O)(=O)c1ccccc1)c1cc(Cl)cc(Cl)c1O	33.8 µM (active)	inactive		21.3 µM (active)			inactive	inactive	inactive
